From PubChem BioAssay
Only a selection was taken, and hits are over-represented in it overall.
Shiga toxin inh: inhibitors of Shiga toxin in Vero cells. inhibition, % at 38.7 µM. AID 2315. hit rate 9.2% among 290,000. Vero cells, Shiga toxin protein synthesis inhibition reporter; in the data active means inhibition mostly above about 28%, no sharp cut-off; inactive means mostly below about 43%; further: 0% is about no effect
Tb PYK inh: inhibitors of Trypanosoma brucei pyruvate kinase. Q57TT1. TbPYK enzyme, Kinase-Glo Plus ATP luminescence, 45 min. Potency, µM (doses to about 76.8 µM), inactives show top-dose activity, negative = inhibition, usual class: inhibitors. hit rate 0.12% among 410,000. AID 624173; further: potency means the concentration at half of the fitted maximal effect; on the % scale 0 is the no-effect control and ±100 the full control effect; nearly all actives have a fitted effect of over 50% in size
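Readout: single end-point luminescence (Kinase-Glo Plus, 10 min). Reaction conditions were TbPYK/substrate plus 130 uM ADP, 45 min at RT, pH 7.2 TEA buffer. No-enzyme wells served as controls, and data were normalized before concentration-response fitting.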
Sm TGR inh: S. mansoni TGR enzyme inhibition; Q962Y6; purified TGR, DTNB reduction, TNB absorbance 405 nm; Potency, µM (titrated, usually from 114 µM), without a hit: top-dose activity change, negative = inhibition, hits mostly inhibitors; hit rate 3% among 360,000; AID 485364; further: potency means the concentration at half of the fitted maximal effect; on the % scale 0 is the no-effect control and ±100 the full control effect; nearly all actives have a fitted effect of over 60% in size
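First, TGR (20 nM dispensed) and NADPH were mixed with compound. Second, a 15 min room-temperature incubation followed. Third, further NADPH and then DTNB were added to start the reaction. Finally, TNB absorbance was monitored kinetically.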
CHX counter: affects cycloheximide protein synthesis inhibition readout, counter-screen | cell reporter, cycloheximide protein synthesis inhibition counterscreen | max response, % | hit rate 12% among 300,000; in the data active means max response mostly above about 13%, no sharp cut-off; inactive means mostly below about 14%; further: read at 38.3 µM for the half of the compounds with a filed dose; 0% is about no effect
FBPA Giardia inh: Giardia lamblia aldolase inhibition | Potency, µM (doses to about 59.6 µM), without a hit: at the highest dose activity, negative = inhibition, usual class: inhibitors | purified Giardia FBPA | hit rate 0.71% among 290,000 | A8B2U2; further: potency means the concentration at half of the fitted maximal effect; on the % scale 0 is the no-effect control and ±100 the full control effect; nearly all actives have a fitted effect of over 55% in size
Target sequence (A8B2U2 whole entry, looked up): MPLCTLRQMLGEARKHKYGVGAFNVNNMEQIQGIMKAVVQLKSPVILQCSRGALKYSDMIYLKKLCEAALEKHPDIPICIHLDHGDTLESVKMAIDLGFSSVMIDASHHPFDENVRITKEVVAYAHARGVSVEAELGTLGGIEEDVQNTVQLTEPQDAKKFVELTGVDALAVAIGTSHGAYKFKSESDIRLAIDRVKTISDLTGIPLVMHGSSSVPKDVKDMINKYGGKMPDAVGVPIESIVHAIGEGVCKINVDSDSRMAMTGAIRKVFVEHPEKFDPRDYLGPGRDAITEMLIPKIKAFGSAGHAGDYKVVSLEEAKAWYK
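40 nM FBPA preincubated 10 min at RT with compound (up to 57.5 uM final), then substrate plus GAPDH/TPI/NAD/arsenate coupling and diaphorase/resazurin added. Fluorescence read after 20 min at RT, 525/598 nm.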
LmPK inhibitor: LmPK (Leishmania mexicana) enzyme inhibition; Q27686; purified LmPK, Kinase-Glo ATP luminescence, 1 h; Potency, µM (highest dose often 57.5 µM), for the others: top-dose activity change, negative = inhibition, actives largely listed as inhibitors; hit rate 0.37% among 290,000; further: potency means the concentration at half of the fitted maximal effect; on the % scale 0 is the no-effect control and ±100 the full control effect
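In 50 mM imidazole pH 7.2 with 7 mM MgCl2, LmPK (0.1 nM) turned over PEP (0.5 mM) and ADP (0.1 mM) for 1 h at room temperature. Luciferase read-out of ATP.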
Active calls of the source: *; ? = inconclusive; nt = no result shown; + = active, no number; ! = not active in a repeat; [ ] = remark or other dose. Unless noted, the call rests on the fitted dose curve; in most records, active means well fitted curve in the direction sought with a large enough effect; inconclusive means small, poorly fitted or top-dose-only effect, or another doubt; inactive means no such curve, though single readings can be large; an effect the other way counts as inactive or inconclusive.

SMILES | Shiga toxin inh | Tb PYK inh | Sm TGR inh | CHX counter | FBPA Giardia inh | LmPK inhibitor
Cc1cc2c(sc3ccccc32)c(C)n1 | 39 | -3% | -2% | 8 | -6% | -4%
COCCn1c(=O)c(C)nc2cnc(Nc3ccccc3)nc21 | nt | nt | nt | nt | -4% | nt
COc1ccc(OC)c2sc(N3CCCCC3)nc12 | 66* | 1% | 8% | 36* | -12% | -4%
CC(N)C(=O)c1ccccc1 (configuration not stated) | nt | 1%[157 µM] | nt | nt | nt | nt
c1csc(CNc2ncnc3nc[nH]c23)c1 | 15 | 2% | 4% | 16* | -5% | -2%
CCc1sc(C(=O)Nc2ccccc2N2CCOCC2)cc1C | 12 | -2% | 1% | -1 | -2% | -1%
Cc1ccc(C2/C(=C(\O)c3ccc4c(c3)OCCO4)C(=O)C(=O)N2CCCN(C)C)o1 (configuration not stated) | 28 | nt | -32% | 19* | -19% | 5%
COc1ccc(Cc2nnc(NC(=O)c3ccccc3C)s2)cc1 | 5 | -11% | 15% | 10 | 5% | -8%
COc1ccc(OC)c(NC(=O)Nc2nc(C(C)N)cs2)c1 (configuration not stated) | nt | 2% | nt | nt | nt | nt
O=C(c1ccc(F)cc1Cl)N(Cc1ccco1)C1CCS(=O)(=O)C1 (configuration not stated) | nt | -10% | ? | nt | nt | nt
Cc1ccc(-c2nnc(COC(=O)c3ccco3)o2)cc1 | 60* | 7% | -11% | 38* | nt | -6%
O=C(O)c1ccc(CSc2nc3ccccc3c(=O)n2-c2ccccc2)cc1 | -11 | 10% | 5% | -3 | ? | 5%
CCCc1ccc(C(=O)NNc2ccc(F)cc2)cc1 | 35 | 3% | -36% | 17* | 4% | 0%
O=C(NC1CCCN(Cc2ccc(Cl)cc2)C1)c1cccc(N2CCCC2=O)c1 (configuration not stated) | -30 | -4% | -29% | -2 | nt | -11%
O=C(Nc1ccc(N2CCCC2)cc1)c1cc(Cl)ccc1Cl | nt | -28% | 3% | 13* | 9% | -3%
CCOc1cccc2sc(NC(=O)CCS(=O)(=O)c3ccccc3)nc12 | 5 | -8% | -29% | 13 | -6% | -8%
C/C(=N\Nc1ccc(Cl)c(C(=O)O)c1)c1cc2ccccc2o1 | + | -1% | -8% | 80* | -10% | 2%
OCCC1CN(Cc2nc3c(s2)CCCC3)CCN1Cc1ccccc1 (configuration not stated) | 13 | 8% | 35µM* | 2 | -4% | -2%
Cc1ccccc1NC(=O)c1nc2nccc(C)n2n1 | 72* | nt | -6% | 38* | -3% | ?
CC(C)Oc1cccc(C(=O)NC(=S)Nc2ccccc2)c1 | 120* | -1% | ? | 94* | 2% | 2%
CCOC(=O)C(/C=C(\C#N)C(=O)OCC)=C(/N)N1CCN(c2ccccc2)CC1 | -18 | 4% | -19% | -2 | 6% | -4%
CCn1c(O)c(/C=C2\C=Nc3ccccc32)sc1=Nc1ccccc1 | 98* | -2% | 6% | 27* | -8% | 1%
Cc1ccc(NS(=O)(=O)c2cccc(C(=O)NCC(c3ccco3)N3CCCCC3)c2)cc1 (configuration not stated) | -3 | 5% | 1% | -2 | 10% | -2%
COCC(=O)N(CCc1ccc(OC)c(OC)c1)Cc1cc2cc(C)ccc2nc1Cl | 9 | 1% | -1% | 13 | -2% | 1%
CCN(CC)C(=N)/C(C#N)=N/Nc1ccccc1 | 93* | -2% | -13% | 39* | -16% | -2%
COc1cc(CN2CCC(C(=O)N3CCCC(C)C3)CC2)cc(OC)c1O (configuration not stated) | -34 | -1% | 10µM* | -4 | ? | -4%
O=C(C=Cc1ccc2c(c1)OCO2)C=Cc1ccc2c(c1)OCO2 | nt | -3% | nt | nt | nt | nt
COc1cc(NC(=O)c2[nH]c(C)c(C(C)=O)c2C)cc(OC)c1OC | -3 | -6% | -8% | -3 | -2% | 1%
Cc1ccc(CNC(=O)Nc2cccs2)cc1 | 51* | -6% | -10% | 50* | 3% | 3%
COc1ccc(-n2c(SCC(=O)N3CCc4ccccc43)nc3c([nH]c4ccccc43)c2=O)cc1 | nt | 1% | 4% | nt | nt | nt
